From PubChem BioAssay AID1159580 (chemical genetic matrix, 2015)
Several values for one entry are separate records, joined by “and”; a condition that tells them apart may be missing. Equal values may be shown once. Hit rate of the full screen: of about 5,500 compounds, about 2,000 (36%) were called active. Roughly 18% stayed inconclusive and do not appear here. Cut-off read from the data, not from the text of the source: active = normalized growth mostly below about 0.91 (no sharp cut-off); inconclusive = no clear call, values can overlap the other calls; inactive = mostly above about 0.92. The list shows a part of the results.

Assay: chemical genetic growth profiling, strain panel (AID 1159580);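 note: tested at 20 µM; growth read once vehicle control cultures reached saturation at 30 °C; 1 = growth at the plate median or of vehicle wells; lower values mean less growth of the strain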
Settings: S. cerevisiae deletion strains, growth OD

Measured: normalized growth

O[N+]1=CC=CCC1=S.On1ccccc1=S.[Zn]
active: locus YAL013W, strain DEP1, stronger effect = lower value 0.0588 | locus YAL021C, strain ccr4, stronger effect = lower value 0.0689 | locus YAL026C, strain drs2, stronger effect = lower value 0.0618 | locus YAL030W, strain snc1, stronger effect = lower value 0.0584 | locus YBL061C, strain skt5, stronger effect = lower value 0.0681 | locus YBR009C, strain hhf1, stronger effect = lower value 0.0728 | locus YBR021W, strain FUR4, stronger effect = lower value 0.0965 | locus YBR023C, strain chs3, stronger effect = lower value 0.0675 | locus YBR171W, strain sec66, stronger effect = lower value 0.0802 | locus YBR229C, strain ROT2, stronger effect = lower value 0.052 | locus YBR231C, strain swc5, stronger effect = lower value 0.0683 | locus YBR279W, strain paf1, stronger effect = lower value 0.0672 | locus YCL011C, strain gbp2, stronger effect = lower value 0.0581 | locus YCL016C, strain dcc1, stronger effect = lower value 0.0685 | locus YCL029C, strain bik1, stronger effect = lower value 0.0621 | locus YCL061C, strain MRC1, stronger effect = lower value 0.0686 | locus YCL069W, strain vba3, stronger effect = lower value 0.0611 | locus YCR088W, strain abp1, stronger effect = lower value 0.0601 | locus YDL005C, strain med2, stronger effect = lower value 0.081 | locus YDL035C, strain GPR1, stronger effect = lower value 0.0513 | locus YDL040C, strain nat1, stronger effect = lower value 0.061 | locus YDL074C, strain BRE1, stronger effect = lower value 0.0852 | locus YDL101C, strain DUN1, stronger effect = lower value 0.0624 | locus YDL185W, strain tfp1, stronger effect = lower value 0.0604 | locus YDL192W, strain arf1, stronger effect = lower value 0.0611 | locus YDR001C, strain nth1, stronger effect = lower value 0.0598 | locus YDR069C, strain doa4, stronger effect = lower value 0.0662 | locus YDR101C, strain arx1, stronger effect = lower value 0.0573 | locus YDR137W, strain rgp1, stronger effect = lower value 0.0942 | locus YDR150W, strain NUM1, stronger effect = lower value 0.0564 | locus YDR159W, strain sac3, stronger effect = lower value 0.104 | locus YDR162C, strain NBP2, stronger effect = lower value 0.0519 | locus YDR195W, strain ref2 0.122 | locus YDR297W, strain sur2, stronger effect = lower value 0.0587 | locus YDR318W, strain mcm21, stronger effect = lower value 0.0644 | locus YDR334W, strain swr1, stronger effect = lower value 0.0636 | locus YDR335W, strain msn5, stronger effect = lower value 0.0604 | locus YDR388W, stronger effect = lower value 0.0563 | locus YDR392W, strain spt3, stronger effect = lower value 0.102 | locus YDR502C, strain sam2, stronger effect = lower value 0.0617 | locus YEL003W, strain gim4, stronger effect = lower value 0.0591 | locus YEL037C, strain rad23, stronger effect = lower value 0.0593 | locus YEL061C, strain CIN8 (second series), stronger effect = lower value 0.0642 | locus YEL061C, strain CIN8, stronger effect = lower value 0.0538 | locus YER015W, strain faa2, stronger effect = lower value 0.0649 | locus YER016W, strain bim1, stronger effect = lower value 0.0653 | locus YER110C, stronger effect = lower value 0.0752 | locus YER111C, strain swi4, stronger effect = lower value 0.0747 | locus YER155C, strain BEM2 (second series), stronger effect = lower value 0.0952 | locus YER155C, strain BEM2, stronger effect = lower value 0.0682 | locus YER167W, strain BCK2, stronger effect = lower value 0.0543 | locus YFR010W, strain ubp6, stronger effect = lower value 0.0685 | locus YGL078C, strain dbp3, stronger effect = lower value 0.0615 | locus YGL086W, strain mad1, stronger effect = lower value 0.0569 | locus YGL167C, strain pmr1, stronger effect = lower value 0.0764 | locus YGL173C, strain kem1, stronger effect = lower value 0.0718 | locus YGL227W, strain vid30, stronger effect = lower value 0.0622 | locus YGL240W, strain doc1, stronger effect = lower value 0.0817 | locus YGL248W, strain PDE1, stronger effect = lower value 0.0522 | locus YGL253W, strain hxk2, stronger effect = lower value 0.0558 | locus YGR078C, strain PAC10, stronger effect = lower value 0.0545 | locus YGR135W, strain pre9, stronger effect = lower value 0.0622 | locus YGR252W, strain gcn5, stronger effect = lower value 0.164 | locus YHR013C, strain ard1, stronger effect = lower value 0.117 | locus YHR027C, strain rpn1, stronger effect = lower value 0.0678 | locus YHR030C, strain SLT2, stronger effect = lower value 0.0537 and 0.0956 | locus YHR079C, strain IRE1 (second series), stronger effect = lower value 0.0577 | locus YHR079C, strain IRE1, stronger effect = lower value 0.111 | locus YHR094C, strain hxt1, stronger effect = lower value 0.0579 | locus YHR129C, strain ARP1, stronger effect = lower value 0.0604 | locus YHR142W, strain chs7, stronger effect = lower value 0.0777 | locus YHR200W, strain rpn10, stronger effect = lower value 0.0589 | locus YIL066C, strain RNR3, stronger effect = lower value 0.0511 | locus YIL073C, strain SPO22, stronger effect = lower value 0.113 | locus YIL125W, strain kgd1, stronger effect = lower value 0.0608 | locus YIR030C, strain dcg1, stronger effect = lower value 0.0598 | locus YJL092W, strain hpr5, stronger effect = lower value 0.0603 | locus YJL095W, strain BCK1 (second series), stronger effect = lower value 0.0629 | locus YJL095W, strain BCK1, stronger effect = lower value 0.0641 and 0.0953 | locus YJL115W, strain asf1, stronger effect = lower value 0.0768 | locus YJL129C, strain trk1, stronger effect = lower value 0.0933 | locus YJL134W, strain LCB3, stronger effect = lower value 0.0509 | locus YJL154C, strain vps35, stronger effect = lower value 0.064 | locus YJL164C, strain tpk1, stronger effect = lower value 0.0692 | locus YJL166W, strain qcr8, stronger effect = lower value 0.0996 | locus YJL168C, strain set2, stronger effect = lower value 0.0599 | locus YJL187C, strain SWE1 (second series), stronger effect = lower value 0.0508 | locus YJL187C, strain SWE1, stronger effect = lower value 0.0629
